Source: PubChem BioAssay (Tox21)
Several values for one entry are separate records, joined by “and”; a condition that tells them apart may be missing. Equal values may be shown once. A number with no mark means an inactive call. Inconclusive results are not listed. Where a call stands in place of a potency, no number is given. Activity calls are given as the source filed them. Unless noted, calls follow the shape of the dose curve; as a rule, active = well fitted curve in the direction sought with a large enough effect in the repeat runs; inconclusive = weak or mixed curves; inactive = no such curve, though single readings can be large; an effect the other way counts as inactive or inconclusive.

Assays:
[1] = qHTS assay to identify small molecule antagonists of the estrogen related receptor (ERR) signaling pathway from Tox21 library - cell viability counter screen (AID 1224834); also: nearly all actives have a fitted effect of over 30% in size
Method in brief: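 Seeded ERR cells were rested 6 h at 37 C/5% CO2 before compounds, positive and negative controls or DMSO were added. Incubation continued for 17.5 h, and viability was then quantified by CellTiter-Fluor fluorescence.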

[2] = target: Luciferin 4-monooxygenase (Photinus pyralis) (UniProt P08659); assay: qHTS assay to identify small molecule inhibitors of firefly luciferase (AID 1224835); also: nearly all actives have a fitted effect of over 25% in size
Method in brief: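 Biochemical qHTS: compounds run as interplate titrations against purified firefly enzyme, with D-luciferin and ATP each at its KM concentration. Light output recorded by CCD imaging.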

[3] = qHTS assay to identify small molecule agonists of the constitutive androstane receptor (CAR) signaling pathway - cell viability counter screen (AID 1224836); also: nearly all actives have a fitted effect of over 45% in size
Method in brief: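 HepG2-CYP2B6-hCAR, 2500 cells/well, 4 h pre-incubation; cpd 15 conc + PK11195 0.75 uM final; 23 h, 37 C/5% CO2; CellTiter-Fluor, fluorescence.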

[4] = qHTS assay to identify small molecule antagonists of the constitutive androstane receptor (CAR) signaling pathway - cell viability counter screen (AID 1224837); also: nearly all actives have a fitted effect of over 45% in size
Method in brief: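 To flag cytotoxic false antagonists, HepG2 hCAR/CYP2B6-2.2kb cells were treated 23 hr with 15-concentration compound series and 50 nM CITCO at 37 C/5% CO2; CellTiter-Fluor fluorescence was the measured end point.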

[5] = target: Nuclear receptor subfamily 1 group I member 3 (Homo sapiens) (UniProt Q14994); assay: qHTS assay to identify small molecule antagonists of the constitutive androstane receptor (CAR) signaling pathway (AID 1224838);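 also: HepG2 cells stably expressing hCAR with CYP2B6 luciferase reporter stimulated by CITCO; nearly all actives have a fitted effect of over 40% in size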
Method in brief: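 Human hepatoma HepG2 cells expressing hCAR and a CYP2B6 promoter (2.2 kb) luciferase construct; compound titration (15 points) with 50 nM CITCO final, 24 h at 37 C/5% CO2; luminescence via ONE-Glo after 30 min at room temperature.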

[6] = target: Nuclear receptor subfamily 1 group I member 3 (Homo sapiens) (UniProt Q14994); assay: qHTS assay to identify small molecule agonists of the constitutive androstane receptor (CAR) signaling pathway (AID 1224839);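 also: HepG2 cells stably carrying human CAR and a CYP2B6 luciferase reporter; nearly all actives have a fitted effect of over 15% in size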
Method in brief: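 HepG2-CYP2B6-hCAR cells, 2500/well, 4 h pre-incubation; compounds 15 conc.; PK11195 0.75 uM final; 24 h, 37 C/5% CO2; ONE-Glo luciferase read.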

[7] = qHTS assay to identify small molecule antagonists of the estrogen related receptor signaling pathway with the pleiotropic PPARgamma coactivator (PGC) from Tox21 10K library - cell viability counter screen (AID 1224840; active = well fitted cell-killing curve with a large enough effect in the repeat runs, not every such curve was filed as active; also: nearly all actives have a fitted effect of over 40% in size)
Method in brief: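 Seeded PGC/ERR cells (2,000/well, 6 h, 37 C/5% CO2) get compound by pin tool; 17.5 h incubation at 37 C; CellTiter-Fluor added, 30 min, fluorescence measured.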

[8] = target: Thyrotropin receptor (Homo sapiens) (UniProt P16473); assay: qHTS assay to identify small molecule agonists of the thyroid stimulating hormone receptor (TSHR) signaling pathway (AID 1224843; calls by dose curve; also: nearly all actives have a fitted effect of over 45% in size)
Method in brief: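 HEK293/TSHR, 800 cells/well; cpd 30 min RT; add cAMP-d2 + anti-cAMP-cryptate, 1 h RT; fluorescence read on plate reader. 15-pt titration, n=3.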

[9] = qHTS assay to identify small molecule agonists of the hypoxia (HIF-1) signaling pathway - cell viability counter screen (AID 1224844; calls by dose curve; also: nearly all actives have a fitted effect of over 50% in size)
Method in brief: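 HRE-bla ME-180; 0.5% dFBS; cpd 17 h, 37C, 5% CO2; CellTiter-Glo lum., 30 min RT, post-FRET read, same wells.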

[10] = qHTS assay to identify small molecule agonists of H2AX (AID 1224845; active = well fitted activation curve with a large enough effect in the signal ratio in the repeat runs, not every such curve was filed as active; the % refers to the signal ratio)
Method in brief: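 Wild-type CHO-K1 cells, plated overnight, exposed 3hr at 37C to 15 concentrations (0.76% DMSO final). Lysed, then HTRF anti-pH2AX (S139) cryptate and anti-H2AX-d2 antibodies, 24 hr room temperature; 665/620 nm emission read.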

[11] = qHTS assay to identify small molecule agonists of the hypoxia (HIF-1) signaling pathway (AID 1224846; active = well fitted activation curve with a large enough effect in the signal ratio in the repeat runs, not every such curve was filed as active; the % refers to the signal ratio)
Method in brief: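 Reporter induction in HRE-bla ME-180 cells is taken as agonism: cells sit 5 hrs after plating, receive compounds or DMSO only, incubate 17 hrs at 37C under 5% CO2, and are loaded with CCF4-AM for beta-lactamase FRET measurement.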

[12] = qHTS assay to identify small molecule agonists of H2AX - cell viability counter screen (AID 1224847; calls by dose curve; also: top concentration of the series differs between compounds; nearly all actives have a fitted effect of over 30% in size)
Method in brief: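 Cells plated first: CHO-K1, 1000 per well in 10% FBS medium, incubated overnight at 37C. Then 15-point compound titration added (final DMSO 0.76%) for 3 hr. Finally CellTiter-Glo added and luminescence read.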

[13] = qHTS RealTime-Glo MT Cell Viability Assay in HepG2 cells - 24 hour (AID 1224867); also: nearly all actives have a fitted effect of over 50% in size
Method in brief: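 HepG2 cells (600/well) were dispensed with RealTime-Glo reagents, incubated 5 h at 37 °C, then treated with compounds in DMSO for up to 40 h. Nonlytic NanoLuc luminescence reflecting viable cells was read at each stated time point.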

[14] = A CellTox Green Cytotoxicity Assay to monitor cytotoxicity in HEK293 cells - 0 hour (AID 1224869); also: nearly all actives have a fitted effect of over 50% in size
Method in brief: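 Tox21 screen in HEK293: membrane-impermeant cyanine dye fluoresces on binding dead-cell DNA; compound pinned 5 h post-seeding, plates held at 37 C, signal read repeatedly through 40 h.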

[15] = qHTS assay to identify small molecule antagonists of the estrogen related receptor signaling pathway with the pleiotropic PPARgamma coactivator (PGC) from Tox21 10K library (AID 1224841; call rule not given here; also: actives are mostly falling curves and most rising ones were filed inactive; nearly all actives have a fitted effect of over 50% in size)
Method in brief: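 Test chemicals dissolved in DMSO were applied to pre-incubated (6 h) PGC/ERR cells at 2,000 cells/well for an 18 h, 37 C treatment; reporter luminescence was then read using One-Glo.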

[16] = qHTS assay to identify small molecule agonists of the estrogen related receptor signaling pathway with the pleiotropic PPARgamma coactivator (PGC) from Tox21 10K library (AID 1224842); also: nearly all actives have a fitted effect of over 15% in size
Method in brief: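 PGC/ERR reporter cell line, 2,000 cells per well, incubated 6 h at 37 C before 23 nL compound in DMSO was added. After 18 h at 37 C, One-Glo luminescence read following 30 min at room temperature.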

[17] = qHTS assay to identify small molecule antagonists of the estrogen related receptor (ERR) signaling pathway from Tox21 library (AID 1224848); also: nearly all actives have a fitted effect of over 50% in size; also: potency is read from the fitted curve at half-maximal effect
Method in brief: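 Compounds dissolved in DMSO are pin-transferred onto ERR reporter cells (2,000 per well) that have settled for 6 h at 37 C. Plates then incubate 18 h at 37 C before ONE-Glo luciferase reagent and a luminescence read 30 min later.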

[18] = qHTS assay to identify small molecule agonists of the estrogen related receptor (ERR) signaling pathway from Tox21 library (AID 1224849; calls by dose curve; also: nearly all actives have a fitted effect of over 15% in size); conditions: ERR reporter cell line, ONE-Glo luciferase, 18 h
Method in brief: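 Tox21 compounds tested for ERR agonism in an NTP reporter cell line: 18 h treatment at 37 C, then ONE-Glo luminescence.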

[19] = qHTS RealTime-Glo MT Cell Viability Assay in HEK293 cells - 32 hour (AID 1224868)
Method in brief: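 HEK293 cells seeded with NanoLuc/prosubstrate reagent, rested 5 h at 37 C, then dosed and kept at 37 C up to 40 h. Nonlytic real-time luminescence from viable cells read at 0, 8, 16, 24, 32 and 40 h.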

Sequence of Nuclear receptor subfamily 1 group I member 3 (Homo sapiens) (Q14994 whole entry, looked up): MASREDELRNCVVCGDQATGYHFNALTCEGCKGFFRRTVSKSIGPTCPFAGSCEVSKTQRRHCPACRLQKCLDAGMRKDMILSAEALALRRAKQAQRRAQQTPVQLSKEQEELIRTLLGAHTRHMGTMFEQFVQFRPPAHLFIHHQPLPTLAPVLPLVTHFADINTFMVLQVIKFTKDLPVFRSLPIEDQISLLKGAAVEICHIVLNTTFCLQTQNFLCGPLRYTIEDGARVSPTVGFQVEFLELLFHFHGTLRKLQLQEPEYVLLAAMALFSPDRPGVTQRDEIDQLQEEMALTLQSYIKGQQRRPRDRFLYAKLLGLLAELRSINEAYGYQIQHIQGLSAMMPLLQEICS
Sequence of Thyrotropin receptor (Homo sapiens) (P16473 whole entry, looked up): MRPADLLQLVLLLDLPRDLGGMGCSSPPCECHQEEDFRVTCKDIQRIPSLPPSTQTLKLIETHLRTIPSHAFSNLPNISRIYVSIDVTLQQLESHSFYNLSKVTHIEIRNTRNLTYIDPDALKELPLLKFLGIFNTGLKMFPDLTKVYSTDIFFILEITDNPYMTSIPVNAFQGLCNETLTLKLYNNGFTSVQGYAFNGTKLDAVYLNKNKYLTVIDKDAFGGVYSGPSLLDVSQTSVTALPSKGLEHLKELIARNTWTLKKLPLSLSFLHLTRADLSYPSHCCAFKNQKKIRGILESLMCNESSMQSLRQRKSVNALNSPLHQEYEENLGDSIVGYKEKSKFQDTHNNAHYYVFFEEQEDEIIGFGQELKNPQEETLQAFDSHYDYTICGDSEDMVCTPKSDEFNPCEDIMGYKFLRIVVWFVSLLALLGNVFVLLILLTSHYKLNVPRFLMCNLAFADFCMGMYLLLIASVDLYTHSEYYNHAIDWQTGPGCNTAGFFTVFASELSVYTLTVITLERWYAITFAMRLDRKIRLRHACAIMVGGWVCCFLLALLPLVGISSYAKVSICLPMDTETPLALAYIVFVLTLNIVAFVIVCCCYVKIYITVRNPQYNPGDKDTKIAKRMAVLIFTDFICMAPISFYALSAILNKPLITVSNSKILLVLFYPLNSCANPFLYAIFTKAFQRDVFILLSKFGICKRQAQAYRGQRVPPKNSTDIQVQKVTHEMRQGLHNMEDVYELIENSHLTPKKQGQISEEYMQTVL
Sequence of Luciferin 4-monooxygenase (Photinus pyralis) (P08659 whole entry, looked up): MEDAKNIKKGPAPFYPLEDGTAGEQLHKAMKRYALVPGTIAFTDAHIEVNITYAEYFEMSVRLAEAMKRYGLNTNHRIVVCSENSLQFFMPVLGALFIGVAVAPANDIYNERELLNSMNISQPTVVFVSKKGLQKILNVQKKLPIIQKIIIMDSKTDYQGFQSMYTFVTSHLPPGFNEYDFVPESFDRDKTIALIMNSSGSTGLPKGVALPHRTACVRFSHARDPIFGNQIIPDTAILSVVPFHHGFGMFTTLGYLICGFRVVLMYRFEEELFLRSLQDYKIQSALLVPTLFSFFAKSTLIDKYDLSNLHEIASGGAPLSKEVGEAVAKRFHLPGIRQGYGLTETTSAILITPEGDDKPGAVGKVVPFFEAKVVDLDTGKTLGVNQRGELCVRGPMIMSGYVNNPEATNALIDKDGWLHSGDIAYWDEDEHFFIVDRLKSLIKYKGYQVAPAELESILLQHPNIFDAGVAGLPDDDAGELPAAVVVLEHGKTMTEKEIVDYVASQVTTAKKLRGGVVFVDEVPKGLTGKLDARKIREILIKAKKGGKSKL

Cc1c(C(N)=O)cc([N+](=O)[O-])cc1[N+](=O)[O-]
Potency [1]: inactive | Potency [2]: inactive | Potency [3]: inactive | Potency [4]: inactive | Potency [5]: inactive | Potency [6]: inactive | Potency [7]: inactive | Potency [8]: inactive | Potency [9]: inactive | outcome [10]: inactive | Potency [11]: inactive | Potency [12]: inactive | Potency [13]: inactive | Potency [14]: inactive

COc1ccc(OC)c(C(O)CNC(=O)CN)c1 (stereo unspecified)
Potency [1]: inactive | Potency [2]: inactive | Potency [3]: inactive | Potency [4]: inactive | Potency [5]: inactive | Potency [6]: inactive | Potency [7]: inactive | Potency [15]: inactive | Potency [16]: inactive | Potency [8]: inactive | Potency [9]: inactive | outcome [10]: inactive | Potency [12]: inactive | Potency [17]: inactive | activity change, positive = activation ([18]; at 42.5 µM (top of the series)): -0.419% | activity change, positive = activation ([18]; at 92.4 µM (top of the series)): -28% | Potency [13]: inactive | Potency [19]: inactive | Potency [14]: inactive

O=C(c1ccccc1)c1ccccc1O
Potency [1]: inactive | Potency [2]: inactive | Potency [3]: inactive | Potency [4]: inactive | Potency [5]: inactive | Potency [6]: inactive | Potency [7]: inactive | Potency [15]: inactive | Potency [16]: inactive | Potency [8]: inactive | Potency [9]: inactive | outcome [10]: inactive | Potency [11]: inactive | Potency [17]: inactive | activity change, positive = activation ([18]; at 92.4 µM (top of the series)): -0.602% and -1.04% | Potency [13]: inactive | Potency [19]: inactive | Potency [14]: inactive

C[C@]12CC[C@H]3[C@@H](CCC4=CC(=O)CC[C@@]43C)[C@@H]1CC[C@@H]2C(=O)CO
Potency [1]: inactive | Potency [2]: inactive | Potency [3]: inactive | Potency [4]: inactive | Potency [5]: inactive | Potency [6]: inactive | Potency [7]: inactive | Potency [15]: inactive | Potency [16]: inactive | Potency [9]: inactive | outcome [10]: inactive | Potency [12]: inactive | Potency [17]: 27.3 µM (active) and 26.6 µM (active) | activity change, positive = activation ([18]; at 42.5 µM (top of the series)): -34.2% | activity change, positive = activation ([18]; at 92.4 µM (top of the series)): -55.9% | Potency [13]: inactive | Potency [14]: inactive

c1ccc2cc(Nc3ccc(Nc4ccc5ccccc5c4)cc3)ccc2c1
Potency [1]: inactive | Potency [2]: inactive | Potency [3]: inactive | Potency [4]: inactive | Potency [5]: inactive | Potency [6]: inactive | Potency [7]: inactive | Potency [15]: inactive | Potency [16]: inactive | Potency [9]: inactive | outcome [10]: inactive | Potency [11]: inactive | Potency [12]: inactive | Potency [17]: inactive | activity change, positive = activation ([18]; at 92.4 µM (top of the series)): 1.47% and 5.2% | Potency [13]: inactive | Potency [19]: inactive | Potency [14]: inactive

Cc1ccc(C)c(O)c1C
Potency [1]: inactive | Potency [2]: inactive | Potency [3]: inactive | Potency [4]: inactive | Potency [5]: inactive | Potency [6]: inactive | Potency [7]: inactive | Potency [8]: inactive | Potency [9]: inactive | outcome [10]: inactive | Potency [11]: inactive | Potency [12]: inactive | Potency [13]: inactive | Potency [19]: inactive | Potency [14]: inactive
